The nature of assay [1]: Nuclear factor erythroid 2-related factor 2/antioxidant responsive element (Nrf2/ARE) small molecule agonists: qHTS cell viability counter screen in human keratinocytes (AID 1919968; active = well fitted curve in the direction sought with a large enough effect in the repeat runs; an effect the other way counts as inactive or inconclusive; note: nearly all actives have a fitted effect of over 55% in size; note: potency is the fitted concentration of half-maximal effect). A digest of the protocol: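 Stably transfected HaCaT (KeratinoSens), 1,500/well. Test agents in DMSO were applied for 23 h, 37 C/5% CO2. CellTiter-Fluor was incubated 1 h before the fluorescence read.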
A general note: Quantitative high-throughput screening tests each substance at several concentrations.

For assay [2], the target named is KiSS-1 receptor (Homo sapiens) (UniProt Q969F8). Briefly: Human kisspeptin (KISS1R) small molecule agonists, calcium flux assay in KISS1R-HEK293 cells (AID 1920064; active = well fitted curve in the direction sought with a large enough effect in the repeat runs; an effect the other way counts as inactive or inconclusive). Summed up:
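After overnight (18 h) culture at 37 C/5% CO2, human KISS1R-HEK293 cells received calcium dye for 1 h, then test compound; emission at 540 nm (excitation 480 nm) was tracked for 3 min.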
A general note: Calcium flux is commonly read through the fluorescence of an indicator in the cells.

Assay [3] in a line: G protein-coupled receptor (GPCR) small molecule agonists, calcium flux assay: HEK293 wild type cell line counter screen (AID 1920065). A digest of the protocol:
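Following 18 h incubation at 37 C/5% CO2, plates got calcium dye for 1 h; compounds, ATP or DMSO were then pinned in and fluorescence followed kinetically (480/540 nm).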

Assay [4] can be described thus: p53 small molecule agonists, cell-based qHTS assay with human liver microsomes (AID 1963577).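 Note: p53 response element beta-lactamase reporter cells with liver microsomes plus NADPH.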 A digest of the protocol: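 Metabolically competent format: test substances, human liver microsomes and NADPH (both 0.5 mg/mL final) incubated with p53RE-bla cells 16 h at 37 C. Beta-lactamase reporter signal then quantified by fluorescence.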
A short description of assay [5]: p53 small molecule agonists, cell-based qHTS assay with rat liver microsomes (AID 1963578). A digest of the protocol:
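Each plate received p53RE-bla cells, then compound, then rat liver microsomes and NADPH (both 0.5 mg/mL final). Plates were held 16 h at 37 C, and beta-lactamase activity was detected with LiveBLAzer over 2 h.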

Assay [6] is described as follows: p53 small molecule agonists, cell-based qHTS assay with human liver microsomes: qHTS cell viability counter screen (AID 1963579). Note: nearly all actives have a fitted effect of over 45% in size. Note: potency is the fitted concentration of half-maximal effect. Summed up:
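Tox21 library compounds, delivered from DMSO stocks, were tested on p53RE-bla cells together with 0.5 mg/mL human liver microsomes and 0.5 mg/mL NADPH (final) over 16 h at 37 C; CellTiter-Glo luminescence served as the cytotoxicity measure.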

Assay [7] in a line: p53 small molecule agonists, cell-based qHTS assay with rat liver microsomes: qHTS cell viability counter screen (AID 1963580). Note: nearly all actives have a fitted effect of over 45% in size. A digest of the protocol:
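Cytotoxicity counter screen: intracellular ATP measured by CellTiter-Glo luminescence in the same wells as the beta-lactamase reporter read, on HCT-116 p53RE-bla cells exposed 16 h at 37 C to compounds with rat liver microsomes and NADPH, each 0.5 mg/mL final.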

Assay [8] can be described thus: p53 small molecule agonists, cell-based qHTS assay: qHTS cell viability counter screen (AID 1963581). Note: nearly all actives have a fitted effect of over 45% in size. Note: potency is the fitted concentration of half-maximal effect. Summed up: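 qHTS counter screen: 16 h compound exposure at 37 C of p53RE-bla HCT-116 cells (4,000 per well, seeded 5 h prior), cell viability by ATP luminescence.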
Assay [9] can be described thus: p53 small molecule agonists, cell-based qHTS assay (AID 1963582; active = well fitted activation curve with a large enough effect in the signal ratio in the repeat runs, not every such curve was filed as active; the % refers to the signal ratio). Summed up: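 Measured: fluorescence from cleaved LiveBLAzer substrate. System: p53RE-bla cells, 16 h compound treatment at 37 C, 2 h substrate step at room temperature.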
Assay [10] in a line: cAMP Responsive Elements (CRE) small molecule agonists, cell-based qHTS assay (AID 1963590). A digest of the protocol: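 Test agents in DMSO were incubated 3 h at 37 C/5% CO2 with CRE-bla HEK 293T cells seeded 18 h earlier; LiveBLAzer B/G FRET substrate was added and read after 2 h at room temperature.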
Assay [11] has as its target Beta-2 adrenergic receptor (Homo sapiens) (UniProt P07550). Kind of assay: Adrenergic beta2 receptor (ADRB2) small molecule antagonists, cell-based qHTS assay (AID 1963592). Note: series mostly up to about 92 µM; nearly all actives have a fitted effect of over 50% in size. Summed up:
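Assay format: CHO-ADRB2 cells, 18-20hr seeding at 37C/5% CO2, then compound plus 1nM isoproterenol agonist mix for 0.5hr RT. Homogeneous time-resolved fluorescence cAMP detection after 1hr, expressed as 665/615 nm ratio.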

In assay [12] the target is D(2) dopamine receptor (Homo sapiens) (UniProt P14416). Kind of assay: Dopamine D2 receptor (DRD2) small molecule agonists, cell-based qHTS assay (AID 1963594). Note: nearly all actives have a fitted effect of over 35% in size. A digest of the protocol: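 HEK293 cells stably expressing human DRD2, pre-treated with PDE inhibitor Ro20-1724 (0.1 mM final) and compound 10 min at room temperature, then stimulated with NKH477 (200nM […]) for 30 min. cAMP read by HTRF (665/620 nm).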
Sequence of D(2) dopamine receptor (Homo sapiens) (P14416 whole entry, looked up): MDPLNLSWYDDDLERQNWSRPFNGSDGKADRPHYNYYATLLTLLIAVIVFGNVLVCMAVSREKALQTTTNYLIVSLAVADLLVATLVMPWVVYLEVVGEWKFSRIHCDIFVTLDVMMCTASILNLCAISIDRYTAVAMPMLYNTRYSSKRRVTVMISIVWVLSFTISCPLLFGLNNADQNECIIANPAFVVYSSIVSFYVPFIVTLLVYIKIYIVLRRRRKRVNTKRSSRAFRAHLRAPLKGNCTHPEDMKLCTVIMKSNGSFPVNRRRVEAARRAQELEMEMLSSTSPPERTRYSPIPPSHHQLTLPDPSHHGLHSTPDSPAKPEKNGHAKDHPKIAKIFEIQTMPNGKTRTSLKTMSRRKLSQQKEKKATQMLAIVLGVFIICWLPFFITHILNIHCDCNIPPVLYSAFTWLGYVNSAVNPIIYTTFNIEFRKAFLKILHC

For assay [13], the target named is Beta-2 adrenergic receptor (Homo sapiens) (UniProt P07550). Kind of assay: Adrenergic beta2 receptor (ADRB2) small molecule agonists, cell-based qHTS assay (AID 1963593).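 Note: CHO cells stably overexpressing human ADRB2.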 Summed up:
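CHO cells stably over-expressing ADRB2 were plated overnight at 37C, then dosed with compounds plus a stimulation mix containing 100uM IBMX and 25uM Ro-20-1724 for 0.5hr at room temperature. cAMP was measured by HTRF competition, 1hr.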

Assay [14] addresses D(2) dopamine receptor (Homo sapiens) (UniProt P14416). Briefly: Dopamine D2 receptor (DRD2) small molecule antagonists, cell-based qHTS assay (AID 1963595; active = well fitted inhibition curve with a large enough effect in the signal ratio in the repeat runs, with a control signal flat; the % refers to the signal ratio). Summed up: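 HEK293 cells stably expressing DRD2 were preincubated with 0.1 mM Ro20-1724, then with compound for 10 min at room temperature. Cells were stimulated with 200 nM NKH477 plus 12 nM quinpirole for 30 min, and cAMP was read by HTRF.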

Assay [15] concerns the target 5-hydroxytryptamine receptor 2A (Homo sapiens) (UniProt P28223). Briefly: 5-hydroxytryptamine receptor 2A (HTR2A) small molecule antagonists, cell-based qHTS assay (AID 1963586). Note: nearly all actives have a fitted effect of over 45% in size. Summed up: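 CHO cells stably expressing human HTR2A were plated for 18 h at 37 C, then loaded with calcium dye for 1 h. Compounds were preincubated 5 min at room temperature before DOI (4 nM solution) was added. Kinetic fluorescence was read for 3 min.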

Assay [16] shares this target. Briefly: 5-hydroxytryptamine receptor 2A (HTR2A) small molecule agonists, cell-based qHTS assay (AID 1963587). Note: nearly all actives have a fitted effect of over 30% in size. Summed up:
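CHO cells stably expressing human HTR2A, plated 18 h, loaded with calcium dye 1 h at 37 C. Agonist mode: compounds added and intracellular calcium fluorescence recorded kinetically for 2 min at 1 sec intervals.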

Assay [17] addresses Muscarinic acetylcholine receptor M1 (Homo sapiens) (UniProt P11229). Kind of assay: Cholinergic receptor muscarinic 1 (CHRM1) small molecule antagonists, cell-based qHTS assay (AID 1963588). Note: nearly all actives have a fitted effect of over 40% in size. Summed up:
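Compounds were tested at 15 concentrations in three independent runs. Dye-loaded CHRM1-CHO cells were exposed 5 min at room temperature before stimulation by acetylcholine added at 50nM. Intracellular calcium was read kinetically on FDSS for 3 min.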

For assay [18] the target is unchanged. Briefly: Cholinergic receptor muscarinic 1 (CHRM1) small molecule agonists, cell-based qHTS assay (AID 1963589). Note: nearly all actives have a fitted effect of over 35% in size. A digest of the protocol: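 Kinetic fluorescence (1 s intervals) of calcium-sensitive dye in human M1 CHO cells after compound addition; cells pre-incubated 18 h at 37 C/5% CO2 and dye-loaded 1 h.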
Assay [19] can be described thus: cAMP Responsive Elements (CRE) small molecule antagonists, cell-based qHTS assay (AID 1963591; active = well fitted inhibition curve with a large enough effect in the signal ratio in the repeat runs, not every such curve was filed as active; the % refers to the signal ratio). Summed up:
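Reporter line CRE-bla HEK 293T in dialyzed-FBS DMEM; cells preincubated 18 h, treated 3 h with compound plus NKH477 (0.25 uM final); LiveBLAzer FRET, 2 h RT.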

“And” between values parts separate entries of the source, which are not always exact repeats. Equal entries are not always repeated. Inconclusive results are not listed. More than one record can exist for a structure, and the calls need not agree. The source made the active and inactive calls. Unless noted, calls come from the whole dose curve.

Sequence of Beta-2 adrenergic receptor (Homo sapiens) (P07550 whole entry, looked up): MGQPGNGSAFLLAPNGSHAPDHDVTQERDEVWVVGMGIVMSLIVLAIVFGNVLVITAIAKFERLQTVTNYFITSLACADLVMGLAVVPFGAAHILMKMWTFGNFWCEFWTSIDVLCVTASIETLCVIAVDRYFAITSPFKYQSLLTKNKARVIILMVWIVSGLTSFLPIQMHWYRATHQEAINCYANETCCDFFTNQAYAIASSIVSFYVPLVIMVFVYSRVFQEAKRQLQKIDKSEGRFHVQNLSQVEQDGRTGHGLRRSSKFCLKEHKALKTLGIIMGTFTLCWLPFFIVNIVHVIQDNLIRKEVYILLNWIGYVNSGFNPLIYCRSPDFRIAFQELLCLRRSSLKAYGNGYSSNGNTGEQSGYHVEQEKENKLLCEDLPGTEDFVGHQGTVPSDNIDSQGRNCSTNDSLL
Sequence of Muscarinic acetylcholine receptor M1 (Homo sapiens) (P11229 whole entry, looked up): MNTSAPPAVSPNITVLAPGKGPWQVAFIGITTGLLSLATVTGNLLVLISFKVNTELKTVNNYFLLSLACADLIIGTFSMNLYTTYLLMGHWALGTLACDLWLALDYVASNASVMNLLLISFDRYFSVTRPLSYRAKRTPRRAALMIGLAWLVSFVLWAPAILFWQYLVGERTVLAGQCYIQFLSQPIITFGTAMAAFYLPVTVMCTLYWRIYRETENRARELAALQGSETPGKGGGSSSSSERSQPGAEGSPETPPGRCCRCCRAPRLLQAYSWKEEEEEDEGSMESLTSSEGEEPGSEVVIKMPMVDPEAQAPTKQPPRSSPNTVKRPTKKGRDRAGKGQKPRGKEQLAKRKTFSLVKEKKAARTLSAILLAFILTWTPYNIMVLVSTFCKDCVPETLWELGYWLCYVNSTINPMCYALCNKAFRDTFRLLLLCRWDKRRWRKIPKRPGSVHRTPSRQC
Sequence of 5-hydroxytryptamine receptor 2A (Homo sapiens) (P28223 whole entry, looked up): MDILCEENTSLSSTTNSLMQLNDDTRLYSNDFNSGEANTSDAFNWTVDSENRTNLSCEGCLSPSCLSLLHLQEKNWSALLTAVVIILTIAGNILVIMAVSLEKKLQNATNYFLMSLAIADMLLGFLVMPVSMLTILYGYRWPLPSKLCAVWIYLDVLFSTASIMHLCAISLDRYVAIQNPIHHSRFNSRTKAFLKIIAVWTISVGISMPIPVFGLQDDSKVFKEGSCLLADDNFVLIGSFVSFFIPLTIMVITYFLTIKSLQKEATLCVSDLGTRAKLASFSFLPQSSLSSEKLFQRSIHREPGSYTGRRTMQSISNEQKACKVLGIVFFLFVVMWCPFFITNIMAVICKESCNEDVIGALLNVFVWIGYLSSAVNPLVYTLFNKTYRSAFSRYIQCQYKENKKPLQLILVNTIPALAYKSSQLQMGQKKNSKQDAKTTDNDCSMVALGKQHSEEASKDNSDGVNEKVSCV
Sequence of KiSS-1 receptor (Homo sapiens) (Q969F8 whole entry, looked up): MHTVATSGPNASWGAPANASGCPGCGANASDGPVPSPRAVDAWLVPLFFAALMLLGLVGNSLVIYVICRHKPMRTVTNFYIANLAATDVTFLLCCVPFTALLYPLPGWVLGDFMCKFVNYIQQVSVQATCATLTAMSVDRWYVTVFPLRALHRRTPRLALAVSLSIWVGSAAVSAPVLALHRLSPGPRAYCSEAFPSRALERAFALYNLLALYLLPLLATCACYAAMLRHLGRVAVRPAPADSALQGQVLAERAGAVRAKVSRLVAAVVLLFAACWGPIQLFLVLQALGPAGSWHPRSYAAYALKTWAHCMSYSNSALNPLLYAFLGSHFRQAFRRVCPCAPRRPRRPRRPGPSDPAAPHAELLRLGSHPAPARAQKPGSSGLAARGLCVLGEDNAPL

`Cn1c(=O)c2c(ncn2C)n(C)c1=O`: the Potency entry in assay [1], in assay [2], in assay [3], in assay [4], in assay [5] and in assay [6] was “inactive” throughout. Besides, the Potency entry in assay [7], in assay [8], in assay [9], in assay [10], in assay [11] and in assay [12] was “inactive” throughout.

Take `O=C(c1ccc(OCCN2CCCCC2)cc1)c1c(-c2ccc(O)cc2)sc2cc(O)ccc12`: the Potency in [1] is 34.4 µM (active) and 30.6 µM (active); in assay [6], 45.8 µM (active) and inactive; in [8], 36.4 µM (active) and inactive. Moreover, the Potency entry in assay [2], in assay [3], in [4], in [5], in assay [7] and in assay [9] was “inactive” each time. In addition, the Potency result in assay [13], in assay [12] and in [14] was “inactive” each time.

Regarding `NCCCN1CCN(CCCN)CC1`, the Potency entry in [1], in assay [2], in assay [3], in [4], in [5] and in assay [6] was “inactive” throughout. Moreover, the Potency result in assay [7], in assay [8], in assay [9], in assay [15], in assay [16] and in assay [17] was “inactive” in each case. Also, the Potency entry in [18], in assay [10], in assay [19] and in assay [12] was “inactive” in each case.

In the case of `O=S(=O)(O)CCS`, the Potency result in assay [1], in [2], in assay [3], in assay [4], in assay [5] and in assay [6] was “inactive” each time. Further, the Potency result in assay [7], in assay [8], in assay [9], in assay [10], in assay [19] and in assay [11] was “inactive” throughout. Moreover, the Potency entry in [13], in [12] and in assay [14] was “inactive” throughout.

Consider `Cc1ccccc1S(N)(=O)=O`, for which the Potency result in assay [1], in [2], in assay [3], in [4], in assay [5] and in assay [6] was “inactive” throughout. The Potency result in [7], in [8], in [9], in assay [15], in assay [16] and in assay [18] was “inactive” each time. In addition, the Potency result in assay [10], in assay [19], in assay [11] and in assay [14] was “inactive” each time.

For the compound `COCC(O)CO` (stereo unspecified), the Potency result in assay [1], in assay [2], in [3], in assay [4], in assay [5] and in assay [6] was “inactive” each time. Also, the Potency result in assay [7], in assay [8], in [9], in [15], in [16] and in assay [17] was “inactive” throughout. Further, the Potency result in [10], in [19], in [11], in [13] and in [12] was “inactive” throughout.

In the case of `CCCCCCCCCOCC1CO1` (stereo unspecified), the Potency result in assay [1], in assay [2], in assay [3], in assay [4], in assay [5] and in assay [6] was “inactive” throughout. For the same compound, the Potency entry in [7], in [8], in assay [9], in assay [15], in assay [16] and in [17] was “inactive” each time. Further, the Potency result in [18], in assay [10], in [11], in [12] and in assay [14] was “inactive” in each case.

Regarding `NC1CCCCC1N` (stereo unspecified), the Potency entry in assay [1], in assay [2], in assay [3], in assay [4], in [5] and in assay [6] was “inactive” in each case. Further, the Potency result in assay [7], in assay [8], in [15], in assay [16], in assay [17] and in assay [18] was “inactive” in each case. Further, the Potency result in assay [10], in assay [19], in assay [12] and in assay [14] was “inactive” each time.
